This note sets out measurements from PMC7819943, “Rice protein-binding microarrays: a tool to detect cis-acting elements near promoter regions in rice”.

In all, about 68,000 sequences were measured (“fluorescence intensity (a.u.)”: median about 9,100, highest 2% from about 16,000 on). The sample as a whole holds a higher share of the highest values than the screen did.

The target of this assay is OsWRKY34 (Oryza sativa, UniProt Q0JBA9 1-250). The assay is described as follows: protein-binding microarray (RPBM); PBS, 2% BSA, 51.3 ng/ul salmon testes DNA, 50 uM zinc acetate, 200 nM TF, 25 C, 1 h; high values mean tight binding. Conditions: protein: recombinant; tags: N-terminal polyhistidine and DsRed monomer fusion (pET32a); label: CyDye5-dUTP incorporated in the synthesized complementary strand; 3' TTTTT single-stranded linker to array surface; dsDNA, one strand shown. Summed up: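 Transcription factors, each fused N-terminally to a polyhistidine tag and DsRed, were expressed in E. coli BL21-CodonPlus and purified on Ni–NTA. A custom Agilent array was made double-stranded by primer extension with Cy5-dUTP and blocked with 2% BSA. It was incubated with 200 nM protein in PBS, 2% BSA, salmon testes DNA and 50 µM zinc acetate at 25 °C for 1 h, then washed. The binding signal is per-feature fluorescence intensity (arbitrary units) read on an Axon 4000B scanner.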
Chain of OsWRKY34 (Q0JBA9 entry or part of it): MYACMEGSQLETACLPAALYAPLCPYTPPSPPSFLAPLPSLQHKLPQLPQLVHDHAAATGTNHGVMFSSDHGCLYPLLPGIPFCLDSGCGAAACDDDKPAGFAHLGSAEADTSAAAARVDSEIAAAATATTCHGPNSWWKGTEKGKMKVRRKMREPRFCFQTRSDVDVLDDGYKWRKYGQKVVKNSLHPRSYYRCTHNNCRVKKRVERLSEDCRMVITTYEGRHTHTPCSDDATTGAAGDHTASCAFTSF
Consider “GTCATACCACCTTACTTTTTACGTTTGAATCACCATTCTACGGAGTCACCTAGTGCAG”, for which the binding signal is 10900 fluorescence intensity (a.u.).

Consider “CGGCCCAAGCTTCATTGACAAATTGTCTTGAATTTGTACACGGAGTCACCTAGTGCAG”, for which the binding signal is 8510 fluorescence intensity (a.u.).

As for “ACTTTCTTTTTTTCTTTTTAACCTTGACCTTTACTGGCATCGGAGTCACCTAGTGCAG”, the binding signal is 8690 fluorescence intensity (a.u.).

On to “TGGATTTATTTATTCTTGTTCTTTTTCTCGAAAATTTCCACGGAGTCACCTAGTGCAG”, for which the binding signal is 8640 fluorescence intensity (a.u.).

Consider “TCTCCTGGTTTTGTGTGTTAGCGCTGTCAGTGTGTGGGTGCGGAGTCACCTAGTGCAG”, for which the binding signal is 8120 fluorescence intensity (a.u.).

For the sequence “CGAGGGAGGGGAGGCGGCGGAGGCGAGAGAGGAGAGGGGACGGAGTCACCTAGTGCAG”, the binding signal is 11000 fluorescence intensity (a.u.).

For the sequence “TGGGCTTGGTGGAGGTGGCGGGTTTGGAGGCGGAGGTGGCCGGAGTCACCTAGTGCAG”, the binding signal was 14400 fluorescence intensity (a.u.).

Consider “GGTTGACCGTAGTCAACTCGCCACGTTGACTAGAACCGAGCGGAGTCACCTAGTGCAG”, for which the binding signal was 17900 fluorescence intensity (a.u.).

“GTCTAGTATAAATCAACGCCACACCACTTGCCTAGTCATCCGGAGTCACCTAGTGCAG”: the binding signal is 8070 fluorescence intensity (a.u.).

For the sequence “CCCGTGTCTTCCCAACCACGTTGACCACGACTTTTTCGTTCGGAGTCACCTAGTGCAG”, the binding signal was 9480 fluorescence intensity (a.u.).

With “CGTTGTTTATCTTTTCTAATGCCATGTGTATATATGATTCCGGAGTCACCTAGTGCAG”, the binding signal was 10500 fluorescence intensity (a.u.).

For the sequence “AGCCACAAATCCTTATTCGTTCAATTGTTTTTCTTCCTCTCGGAGTCACCTAGTGCAG”, the binding signal is 8140 fluorescence intensity (a.u.).

As to “AACCATAAAACATGTGATTCTTTTTTTTAACCAAAACTTACGGAGTCACCTAGTGCAG”, the binding signal is 8130 fluorescence intensity (a.u.).

For the sequence “TCTGTCTATCCTTTGTAAAGTCACTTGCCCTTGCATTACTCGGAGTCACCTAGTGCAG”, the binding signal was 16500 fluorescence intensity (a.u.).

Consider “CTCGCTCACTCGGTCAGCTGCACACACACTGCACTTCGGCCGGAGTCACCTAGTGCAG”, for which the binding signal is 9820 fluorescence intensity (a.u.).

As to “GCGTGGTTGATTTTTAGTCTTGTCGACTTCGACTTTAAGCCGGAGTCACCTAGTGCAG”, the binding signal is 9120 fluorescence intensity (a.u.).

As to “GCAGCTCTACTGTTTTCCGCTTCCATCTTCTTCCTTTCTTCGGAGTCACCTAGTGCAG”, the binding signal was 16700 fluorescence intensity (a.u.).

As for “CGGCGGAGGGAGGATCGGGGTGGGTGGCGCAGCGGCGACGCGGAGTCACCTAGTGCAG”, the binding signal is 11200 fluorescence intensity (a.u.).

Take “AGGGGTGGATGCGCGTGGGCTGGTGGTGGTGGTGGGGATGCGGAGTCACCTAGTGCAG”: the binding signal is 19100 fluorescence intensity (a.u.).

Regarding “TCTGGGTATCCTCTGTTATGTCATCTTCACCTCCATTTGGCGGAGTCACCTAGTGCAG”, the binding signal is 8690 fluorescence intensity (a.u.).

On to “ACTCTCTTCCTCACGACGCACCACGGGCTAGCCACTCCTACGGAGTCACCTAGTGCAG”, for which the binding signal is 8340 fluorescence intensity (a.u.).

Consider “GGGTTATGTTTCATTTGTATTATTTTCTTAATTCTTACACCGGAGTCACCTAGTGCAG”, for which the binding signal is 12700 fluorescence intensity (a.u.).

As for “TTATTTACAAACGAGTTCCATTTTTTTCTACGGTGATCGGCGGAGTCACCTAGTGCAG”, the binding signal was 8120 fluorescence intensity (a.u.).

On to “GGTTTGGCTTTGCTTCTTCCTCGCGCGGCGCCTCCCATCCCGGAGTCACCTAGTGCAG”, for which the binding signal was 9260 fluorescence intensity (a.u.).

For “GCTCTGAATTTTATTTTTTCCGCTTCTTGATTTCTTCGTTCGGAGTCACCTAGTGCAG”, the binding signal is 9450 fluorescence intensity (a.u.).

As for “ATGTTTGTTTGGTTGACTGCACTTGGTCCGACGGATGAAACGGAGTCACCTAGTGCAG”, the binding signal was 8720 fluorescence intensity (a.u.).

Consider “ACTAGTGAAGTGTTGCCCGTTGGGTTTGGTGGAGTTTGAACGGAGTCACCTAGTGCAG”, for which the binding signal is 8200 fluorescence intensity (a.u.).

With “CCTCTCTGATTCGTCACCGCCACCGCCGCGTCGTCCCGCGCGGAGTCACCTAGTGCAG”, the binding signal is 9730 fluorescence intensity (a.u.).

For the sequence “CGTCTCGTGTCTTCTCGTCTCGACCCATCCATCCATCCCACGGAGTCACCTAGTGCAG”, the binding signal was 8570 fluorescence intensity (a.u.).

As for “GGTTGGTGGTGGAGGTGGTCAAGGCGGTGGTTTTGGAGCCCGGAGTCACCTAGTGCAG”, the binding signal was 16400 fluorescence intensity (a.u.).

Take “ATAGATGACGCTGTTGATTTTTTTCTCACATGTTTGACCACGGAGTCACCTAGTGCAG”: the binding signal is 10400 fluorescence intensity (a.u.).

Take “TTAATGTATGACGCCGTTGACTTTTTAATCAACGTTTGACCGGAGTCACCTAGTGCAG”: the binding signal was 25900 fluorescence intensity (a.u.).

Consider “GTCACTCCTACTCCCGCCACCACCGGCCCAATGGCGCCCCCGGAGTCACCTAGTGCAG”, for which the binding signal was 9660 fluorescence intensity (a.u.).

As to “CAATTTTAGTTCAATCTTGGGTGTTTTCGCATGGTTCTCTCGGAGTCACCTAGTGCAG”, the binding signal was 8180 fluorescence intensity (a.u.).

With “CGTATTTTAATATATGACGCCGTTGACTTTTTATTAACGACGGAGTCACCTAGTGCAG”, the binding signal is 23200 fluorescence intensity (a.u.).

As for “CTCCTCTAACGTACCATAGAGGGACATACGTTTCTGATGTCGGAGTCACCTAGTGCAG”, the binding signal was 8720 fluorescence intensity (a.u.).

For “GCCTTTTTCTTGCGTGTAGGTTGTTCTGTTGAGAGAAAGACGGAGTCACCTAGTGCAG”, the binding signal is 17700 fluorescence intensity (a.u.).

With “CCCAGTTTTATTTCTGCAGTTCATTTTATGAGAGCATTCTCGGAGTCACCTAGTGCAG”, the binding signal was 8120 fluorescence intensity (a.u.).

“GTCGAGGCGGCGGCGGCGGGGCGCGGAGTGAGGTGGGTGCCGGAGTCACCTAGTGCAG”: the binding signal was 8640 fluorescence intensity (a.u.).

With “CCGAGCACCCACCCGCCGCCGCCGCCGTCGCCGATTCATGCGGAGTCACCTAGTGCAG”, the binding signal was 9080 fluorescence intensity (a.u.).

With “CGTGCCGCCGCCGCCGCCGCCATCCTCCGGCAACAACGGCCGGAGTCACCTAGTGCAG”, the binding signal was 9650 fluorescence intensity (a.u.).

As for “TCCTCCTCGCCGCCCGGCGAATCCCGCGCCTCCTCGCTTCCGGAGTCACCTAGTGCAG”, the binding signal is 9070 fluorescence intensity (a.u.).

Consider “GCACTTATCGTTTATTTTCTTATAATTTATTTTATCATTGCGGAGTCACCTAGTGCAG”, for which the binding signal was 8830 fluorescence intensity (a.u.).

Take “CTCGCTTTTCTCTTTTTTGATACTGTCTCGTGGTTTCTTGCGGAGTCACCTAGTGCAG”: the binding signal was 18400 fluorescence intensity (a.u.).

For the sequence “GGGTTACGGCTGCAAGCTTGTTCTCTCCAGATGGGGAGTTCGGAGTCACCTAGTGCAG”, the binding signal is 10400 fluorescence intensity (a.u.).

Consider “GGTGCTCCGCCTCCCGGGGCAGGGTTTCAAGAGGGTGGGTCGGAGTCACCTAGTGCAG”, for which the binding signal was 10700 fluorescence intensity (a.u.).

“TCTCCTAAAGATTCATGTTACGTATCTCTTACTTCAACAGCGGAGTCACCTAGTGCAG”: the binding signal is 8710 fluorescence intensity (a.u.).

For “GCATTCACTCCATCGCACCACTTCATGCCGCAAAATGTTTCGGAGTCACCTAGTGCAG”, the binding signal is 9970 fluorescence intensity (a.u.).

Regarding “GTTTTGACTTTGGTCAAAGTCAAACTAATTCAAGTTAGACCGGAGTCACCTAGTGCAG”, the binding signal was 17600 fluorescence intensity (a.u.).

As to “CCACCCTTTTTCTCTGCTTCCAGTGTACGTTTTCGAATAACGGAGTCACCTAGTGCAG”, the binding signal was 9880 fluorescence intensity (a.u.).

For the sequence “TCTTTGTTATAATTATGGGGTTGGTTTTATTCGTTTTCGACGGAGTCACCTAGTGCAG”, the binding signal was 21900 fluorescence intensity (a.u.).

Take “ACGCGCGCTACATTCTCCACCTCTCCACCATTCCAAACTGCGGAGTCACCTAGTGCAG”: the binding signal was 9850 fluorescence intensity (a.u.).

As to “TTTGACGCTGTTGACTTTTTTTAACATGTTTGACTGTTCGCGGAGTCACCTAGTGCAG”, the binding signal was 32700 fluorescence intensity (a.u.).

As for “AATCTACAAGATATATAACTAGATGTGTGGTGGGTTGAAACGGAGTCACCTAGTGCAG”, the binding signal was 8280 fluorescence intensity (a.u.).
